The record followed here is the supplement of paper PMC9135407.

The assay has as its system primary human hepatic stellate cells (donor 1). The experiment in a line: scaled lipid accumulation score (0 = DMSO-like, 1 = nortriptyline-like); higher = stronger HSC inactivation (lipid re-accumulation), active = hit call of the paper. The note with it: 48 h. On the procedure: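 Primary lipid accumulation screen in primary human hepatic stellate cell myofibroblasts (donor 1, passage 8) in 384-well plates. 100 nL of library compound was pin-transferred into 30 µL medium in duplicate, and cells were treated for 48 h. The 'Scaled' score combines distance from plate baseline, toxicity and reproducibility penalties, and is normalised to nortriptyline (positive) and DMSO (negative) controls on each plate. A hit is defined as scaled >0.85 or among the top 3 wells per plate.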

Setting [1] is: library stock concentration: 10 mM.
Where [2] appears, read: library stock concentration: 1 mM.
Where [3] appears, read: library stock concentration: 2 mM.
The mark [4] stands for this setting: library stock concentration: 80 uM.
Setting [5] is: library stock concentration: 400 uM.
Setting [6] is: library stock concentration: 3.33 mM.
The mark [7] stands for this setting: library stock concentration: 6.9 mM.

“And” between values parts separate entries of the source, which are not always exact repeats. Identical values can stand only once. Counter-ions that a name gives are not always drawn. Among all 5,800 compounds or so, about 620 (11%) showed activity. Only a selection was taken, and actives are over-represented in it overall. Values without a mark were called inactive.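 How the source made its calls: active = score above a cut-off or among the top three wells of a plate; in these data no inactive exceeds 0.85.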

`CCCOc1ccc2[nH]cc(C3=CCNCC3)c2n1`: the “scaled lipid accumulation score” value under setting [1] was 0.748.

For `O=c1ccc2[nH]cc(C3=CCNCC3)c2[nH]1`, under setting [1], the “scaled lipid accumulation score” value was 0.084 and ≤ -0.006.

With `COc1ccc2[nH]c3c(c2c1)CCNC3` [6-Methoxy-1,2,3,4-tetrahydro-9H-pyrido[3,4b] indole], the “scaled lipid accumulation score” value under setting [1] is 0.691.

For the compound `COc1ccc2[nH]cc(C3=CCNCC3)c2c1.COc1ccc2[nH]cc(C3=CCNCC3)c2c1.O=C(O)CCC(=O)O`, the “scaled lipid accumulation score” value under setting [1] is 1.68 (active).

As for `N#Cc1ccc(N2CCN(C(=O)COc3ccc4[nH]cc(CCN)c4c3)CC2)cc1` [Donitriptan hydrochloride], under setting [1], the “scaled lipid accumulation score” value is not above 0.

In the case of `CN1CC[C@@H]2CN3CCc4cccc(c43)[C@@H]2C1` [SDZ SER 082 fumarate], the “scaled lipid accumulation score” value under setting [1] was not above -0.006.

As to `CCCCCC(=O)N[C@H]1CCOC1=O` [N-hexanoyl-L-Homoserine lactone], under setting [2], the “scaled lipid accumulation score” value is not above 0.

Take `CO[C@H](C/C=C\C=C\CC/C=C/C[C@H](C)/C=C/C(=C\C(=O)O)CC(=O)O)/C(C)=C\C=C(/C)C(=O)O` [Bongkrekic acid]: the “scaled lipid accumulation score” value under setting [2] was not above -0.014.

With `N#CC(C#N)=Cc1ccc(O)cc1` [Tyrphostin-8], the “scaled lipid accumulation score” value (library stock concentration: 29.4 mM) was not above -0.012.

Consider `CC(Cc1ccc(OCC(=O)O)cc1)NCC(O)c1cccc(Cl)c1` (configuration not stated), for which the “scaled lipid accumulation score” value under setting [1] was 0.056.

With `COc1ccc(CC2c3cc(OC)c(OC)cc3CCN2C)cc1OC` (racemic) [Laudanosine (R,S)], the “scaled lipid accumulation score” value was not above 0.

For the compound `COc1cc2c(cc1O)[C@@H]1Cc3ccc(OC)c(O)c3CN1CC2` [Scoulerine], the “scaled lipid accumulation score” value is 0.07.

Take `COc1cc2c(cc1O)C(CCc1ccc(Cl)cc1)N(C)CC2.Cl` (configuration not stated): the “scaled lipid accumulation score” value under setting [1] was 0.872 (active).

In the case of `C/C1=C/C(=O)O[C@@H]2C[C@@H](CC[C@H](C)/C=C\CC1)O[C@@](O)([C@@H]1CSC(=O)N1)C2` [Latrunculin B], the “scaled lipid accumulation score” value (library stock concentration: 12.6 mM) was 0.632.

Turning to `CCCCC/C=C\C/C=C\C/C=C\C/C=C\CCCC(=O)N[C@@H](C)CO` [S-1 Methanandamide], under setting [2], the “scaled lipid accumulation score” value is not above 0.

With `CN1C2CC(=O)CC1C(O)C2` (configuration not stated) [6-Hydroxytropinone], the “scaled lipid accumulation score” value is not above 0.

For the compound `CN1[C@@H](C[C@@H](O)c2ccccc2)CCC[C@H]1C[C@H](O)c1ccccc1` [Lobelanidine hydrochloride], the “scaled lipid accumulation score” value is 0.194.

Turning to `O=C(O)C1=CCCN(CCOC(c2ccc(C(F)(F)F)cc2)c2ccc(C(F)(F)F)cc2)C1` [CI 966 hydrochloride], the “scaled lipid accumulation score” value under setting [1] was not above -0.006.

`O=C1C=C2C(C(C)=C1O)=CC=C3[C@]2(CCC4([C@@H]5C[C@@](CC[C@@]5(CC[C@]34C)C)([C@@](O)=O)C)C)C` (some centres not stated) [Celastrol]: the “scaled lipid accumulation score” value by setting is: under setting [3], 1.14 (active); under setting [1], 1.14 (active).

In the case of `CC1=C(O)C(=O)C=C2C1=CC=C1[C@@]2(C)CC[C@@]2(C)[C@@H]3C[C@](C)(C(=O)O)CC[C@]3(C)CC[C@]12C` [Celastrol] [listing 1 of 2 here], the “scaled lipid accumulation score” value was 0.019 under setting [4], 0.093 under setting [5] and 0.392 under setting [1].

For `CC1=C(O)C(=O)C=C2C1=CC=C1[C@@]2(C)CC[C@@]2(C)[C@@H]3C[C@](C)(C(=O)O)CC[C@]3(C)CC[C@]12C` [Celastrol] [listing 2 of 2 here], the “scaled lipid accumulation score” value under setting [2] was 1.34 (active).

Regarding `CN1CCN(C(=O)O[C@H]2c3nccnc3C(=O)N2c2ccc(Cl)cn2)CC1`, under setting [1], the “scaled lipid accumulation score” value is 0.134.

Turning to `CN1CCN(C(=O)O[C@H]2c3nccnc3C(=O)N2c2ccc(Cl)cn2)CC1` [Eszopiclone], under setting [1], the “scaled lipid accumulation score” value was not above 0.

`C#CCN[C@H](C)Cc1ccccc1` [R-(-)-Desmethyldeprenyl hydrochloride]: the “scaled lipid accumulation score” value under setting [1] is not above 0.

For `CC[C@@H]1C=CC=CC[C@H](C)[C@@H](O)[C@@H](C)C(=O)[C@H](C)[C@@H](O)[C@H](C)C(=O)[C@H](C)[C@@H](O)[C@H](C)C=CC(=O)O[C@H]2[C@@H](C)[C@@H](CC1)O[C@@]1(CC[C@@H](C)[C@@H](C[C@H](C)O)O1)[C@@H]2C`, the “scaled lipid accumulation score” value under setting [1] is not above 0.

Take `CCC(Oc1ccc(Cl)cc1)C(=O)OC1CC2CCC(C1)N2C.O=C(O)/C=C\C(=O)O` (configuration not stated) [SM-21 maleate]: under setting [1], the “scaled lipid accumulation score” value is 0.886 (active).

As for `CN1[C@@H]2CC[C@H]1C[C@@H](OC(=O)C(CO)c1ccccc1)C2` (some centres not stated), the “scaled lipid accumulation score” value under setting [1] is not above 0.

As to `CN1[C@@H]2CC[C@H]1C[C@@H](OC(=O)[C@H](CO)c1ccccc1)C2` [Hyoscyamine], the “scaled lipid accumulation score” value is not above 0 under setting [6]; not above -0.001 under setting [7]; ≤ 0 and 0.017 under setting [1].

Take `CN1[C@@H]2CC[C@H]1CC(OC(=O)N1Cc3ccccc3NC1=O)C2` (some centres not stated) [DAU 5884 hydrochloride]: the “scaled lipid accumulation score” value under setting [1] is not above -0.001.

As for `CN1[C@@H]2CC[C@H]1C[C@@H](OC(=O)[C@H](CO)c1ccccc1)C2` [Hyoscyamine (L)], the “scaled lipid accumulation score” value is not above 0.

As for `CC(C(=O)OC1CC2CCC(C1)N2C)c1ccc(Br)cc1.O=C(O)/C=C\C(=O)O` (configuration not stated) [PG-9 maleate], under setting [1], the “scaled lipid accumulation score” value is 0.958 (active).

For `CN1[C@@H]2CC[C@H]1C[C@@H](OC(=O)C(CO)c1ccccc1)C2` (some centres not stated) [Atropine sulfate], the “scaled lipid accumulation score” value is 0.019 (library stock concentration: 5.2 mM); 0.018 under setting [7]; 0.196 and ≤ 0 under setting [1].

In the case of `COc1ccc(C(=O)OC2C[C@H]3CC[C@@H](C2)N3C)cc1OC` (some centres not stated) [Convolamine hydrochloride], the “scaled lipid accumulation score” value is 0.027.

Turning to `CN1[C@@H]2CC[C@H]1C[C@@H](OC(=O)C(CO)c1ccccc1)C2` (some centres not stated) [Atropine sulfate monohydrate], the “scaled lipid accumulation score” value was 0.118.

`CN1[C@@H]2CC[C@H]1C[C@@H](OC(=O)[C@H](CO)c1ccccc1)C2` [L-Hyoscyamine]: the “scaled lipid accumulation score” value under setting [1] is not above -0.07.

For the compound `CN1[C@@H]2CC[C@H]1C[C@@H](OC(=O)C(CO)c1ccccc1)C2` (some centres not stated) [Atropine], the “scaled lipid accumulation score” value runs as follows: under setting [6], not above 0; under setting [1], not above 0.

With `CNCC(O)c1ccc(O)c(OC)c1` (stereo not drawn) [Metanephrine hydrochloride DL], the “scaled lipid accumulation score” value was 0.001.

`CCCCCC1OC1C/C=C\CCCCCCCC(=O)O` (configuration not stated) [Leukotoxin B (12,13-EODE)]: under “library stock concentration: 100 uM”, the “scaled lipid accumulation score” value was not above -0.021.

On to `CCCCCC[C@H]1C(=O)O[C@H](C)[C@H](NC(=O)c2cccc(NC=O)c2O)C(=O)O[C@@H](C)[C@@H]1OC(=O)CC(C)C` [Antimycin A], for which the “scaled lipid accumulation score” value is 0.274.

In the case of `CCCCC/C=C\C/C=C\C/C=C\C/C=C\CCCC(=O)N(C)C` [Arachidonoyl-N,N-dimethyl amide], the “scaled lipid accumulation score” value under setting [2] is 0.01.

For the compound `CC(N)C(O)c1ccccc1` (configuration not stated) [Phenylpropanolamine hydrochloride], the “scaled lipid accumulation score” value was not above 0. For the same compound, the “scaled lipid accumulation score” value (library stock concentration: 10.7 mM) is not above -0.001.

As for `CC(N)C(O)c1ccccc1` (configuration not stated) [Phenylpropanolamine], the “scaled lipid accumulation score” value (library stock concentration: 13.2 mM) is not above 0.

As for `C=C[C@H]1CN2CC[C@H]1C[C@H]2[C@H](OC(=O)OCC)c1ccnc2ccc(OC)cc12` [Quinine ethyl carbonate], the “scaled lipid accumulation score” value was not above -0.001 (library stock concentration: 5 mM) and 0.318 under setting [1].

On to `CN1C[C@H](C(=O)N[C@]2(C)O[C@@]3(O)[C@@H]4CCCN4C(=O)[C@H](Cc4ccccc4)N3C2=O)C[C@@H]2c3cccc4[nH]cc(c34)C[C@H]21` [Dihydroergotamine mesylate], for which the “scaled lipid accumulation score” value by setting is: (library stock concentration: 2.9 mM) not above 0; under setting [1], 0.16 and 0.216.

In the case of `CC(C)[C@@]1(NC(=O)[C@@H]2C[C@@H]3c4cccc5[nH]cc(c45)C[C@H]3N(C)C2)O[C@@]2(O)[C@@H]3CCCN3C(=O)[C@H](Cc3ccccc3)N2C1=O` [Dihydroergocristine mesylate], the “scaled lipid accumulation score” value is 0.232. The “scaled lipid accumulation score” value under setting [1] was 0.54.

With `CN1C[C@H](C(=O)N[C@]2(C)O[C@@]3(O)[C@@H]4CCCN4C(=O)[C@H](Cc4ccccc4)N3C2=O)C[C@@H]2c3cccc4[nH]cc(c34)C[C@H]21` [Dihydroergotamine tartrate], the “scaled lipid accumulation score” value is 0.119.

For `CN1C[C@H](C(=O)N[C@]2(C)O[C@@]3(O)[C@@H]4CCCN4C(=O)[C@H](Cc4ccccc4)N3C2=O)C[C@@H]2c3cccc4[nH]cc(c34)C[C@H]21.CS(=O)(=O)O` [Dihydroergotamine methanesulfonate], the “scaled lipid accumulation score” value under setting [1] is 1.06 (active).

As for `FC(F)(F)c1cccc(C2=CCN(CCc3ccc4ccccc4c3)CC2)c1` [Xaliproden hydrochloride], under setting [1], the “scaled lipid accumulation score” value is 0.229.

As for `CC(N)Cc1cnc[nH]1` (configuration not stated), the “scaled lipid accumulation score” value under setting [1] was 0.028.

Turning to `CN1CC[C@]23CCCC[C@H]2[C@H]1Cc1ccc(O)cc13`, the “scaled lipid accumulation score” value (library stock concentration: 9.9 mM) was not above 0.

As for `CC(=O)O[C@H]1C[C@@H]2CC[C@@H]3[C@H](CCC4(C)[C@H]3C[C@H]([N+]3(C)CCCCC3)[C@@H]4OC(C)=O)C2(C)C[C@@H]1[N+]1(C)CCCCC1` (some centres not stated) [Pancuronium Br], the “scaled lipid accumulation score” value (library stock concentration: 3.5 mM) is not above -0.006.

As for `Cc1n[nH]c2ccc(-c3cncc(OC[C@@H](N)Cc4c[nH]c5ccccc45)c3)cc12`, under setting [5], the “scaled lipid accumulation score” value is 1 (active).

Regarding `CNC(Cc1c[nH]c2ccccc12)C(=O)O` (configuration not stated) [Abrine (l)], the “scaled lipid accumulation score” value under setting [1] was not above 0.

Take `Cc1[nH]nc2ccc(-c3cncc(OC[C@@H](N)Cc4c[nH]c5ccccc45)c3)cc12`: the “scaled lipid accumulation score” value by setting is: under setting [4], 0.308; under setting [3], 0.593; under setting [1], 0.427.

In the case of `C[N+]1(C)C2CCC1CC(OC(=O)c1c[nH]c3ccccc13)C2` (configuration not stated) [3-Tropanylindole-3-carboxylate methiodide], the “scaled lipid accumulation score” value under setting [1] was not above 0.

Take `O=C(N[C@H]1CN2CCC1CC2)c1ccc(Cl)cc1`: the “scaled lipid accumulation score” value under setting [1] was ≤ -0.001 and 0.156.

On to `Cn1cc(C(=O)C(=O)N[C@H]2CN3CCC2CC3)c2ccccc21`, for which the “scaled lipid accumulation score” value under setting [1] was 0.403.

As for `c1ccc2c(c1)Sc1ccccc1N2CC1CN2CCC1CC2` (configuration not stated), the “scaled lipid accumulation score” value under setting [1] is 1.03 (active).
